PubChem BioAssay (Tox21)
Inconclusive results are not listed. Entries that show only a call come without a potency. Calls of active or inactive are those of the source. Calls follow the shape of the dose curve; as a rule, active = well fitted cell-killing curve with a large enough effect in the repeat runs; inconclusive = weak or mixed curves, or effect the other way; inactive = no such curve, though single readings can be large or run the other way.

Assay: qHTS assay to identify small molecule antagonists of the peroxisome proliferator-activated receptor gamma (PPARg) signaling pathway - cell viability counter screen (AID 743194); also: nearly all actives have a fitted effect of over 55% in size
Conditions: PPARg-bla HEK293H viability, CellTiter-Glo luminescence, 17 h; Potency: co-treated with 50 nM rosiglitazone; series mostly up to 62.6 µM
Excerpt: U.S. Tox21 Program National Center for Advancing Translational Sciences [NCATS] NIH Chemical Genomics Center [NCGC] U.S. Environmental Protection Agency [EPA] National Institutes of Environmental Health Sciences [NIEHS] National Toxicology Program [NTP] U.S. Food and Drug Administration [FDA] Tox21 Assay Overview: The peroxisome proliferator-activated receptors (PPARs) are lipid-activated transcription factors of the nuclear receptor superfamily with three distinct subtypes namely PPAR alpha, PPAR delta (also called PPAR beta) and PPAR gamma (PPARg). All these subtypes heterodimerize with Retinoid X receptor (RXR) and these heterodimers regulate transcription of various genes. PPAR-gamma receptor (glitazone receptor) is involved in the regulation of glucose and lipid metabolism. To identify the compounds that activate PPAR-gamma signaling, GeneBLAzer PPAR gamma UAS-bla HEK293H cell line (Invitrogen, Carlsbad, CA, USA) containing a beta-lactamase reporter gene under the control of an Upstream Activator Sequence (UAS) was used to screen the Tox21 compound library. The cytotoxicity of the Tox21 compound library against the PPARg-bla cell line was tested in parallel by measuring the cell viability using CellTiter-Glo assay in the same wells.
Tox21 Assay Protocol Summary: PPARg-bla cells were dispensed at 3000 cells/5uL/well in 1536-well black wall/clear bottom plates using a Multidrop Combi (Thermo Fisher Scientific, Waltham, MA) dispenser. After the assay plates were incubated at 37 C and 5% CO2 for 5 h, 23 nL of compounds dissolved in DMSO, positive controls or DMSO only was transferred to the assay plate by a Pintool station (Kalypsys, San Diego, CA), followed by addition of 1ul Rosiglitazone (50 nM, final concentration in the wells). The assay plates were incubated at 37 C for 17 h, and then 1 uL of LiveBLAzerTM B/G FRET substrate was added using a Bioraptr Flying Reagent Dispenser (FRD) workstation (Beckman Coulter, Indianapolis, IN, USA). The assay plates were incubated at room temperature for 1 h and fluorescence intensity was measured by an Envision plate reader (PerkinElmer, Shelton, CT). For cell viability readout that measures cytotoxicity, 4 ul/well of CellTiter-Glo reagent was added into the assay plates using a Flying Reagent Dispenser. After 30 min incubation at room temperature, the luminescence intensity in the plates was measured using a ViewLux plate reader (PerkinElmer).

SMILES | Potency
CCOC(=O)NC(=S)Nc1ccccc1NC(=S)NC(=O)OCC | inactive
Nc1cnn(-c2ccccc2)c(=O)c1Cl | inactive
CCCCOC(=O)c1ccccc1N | inactive
CSc1nc(N=[N+]=[N-])nc(NC(C)C)n1 | inactive
CCc1cc2c(s1)-n1c(C)nnc1CN=C2c1ccccc1Cl | inactive
CC(=O)CC(c1ccc(Cl)cc1)c1c(O)c2ccccc2oc1=O (stereo not given) | inactive
CN1CCC(O)(c2ccc(F)cc2)C(C(=O)c2ccc(F)cc2)C1 (stereo not given) | inactive
CC(=O)Nc1cc([As](=O)(O)O)ccc1O | inactive
O=[N+]([O-])c1cccc2c([N+](=O)[O-])cccc12 | inactive
ClC(Cl)C(Cl)Cl | inactive
COc1cc(OC)nc(Oc2cccc(Oc3nc(OC)cc(OC)n3)c2C(=O)O)n1 | inactive
CNC(=O)O/N=C(\C)SC | inactive
COC(=O)c1ccccc1S(=O)(=O)NC(=O)Nc1nc(C)cc(C)n1 | inactive
O=C(N[C@H]1CN2CCC1CC2)c1cc2ccoc2cn1 | inactive
Cc1cc(C)c(C(=O)P(=O)(C(=O)c2c(C)cc(C)cc2C)c2ccccc2)c(C)c1 | inactive
CC(C)(C)C(=O)C(Oc1ccc(Cl)cc1)n1cncn1 (stereo not given) | inactive
CC(C)(C)NCC(O)c1cc(Cl)c(N)c(Cl)c1 (stereo not given) | inactive
COP(=S)(OC)Oc1c(Cl)cc(C)cc1Cl | inactive
Oc1c(Cl)cccc1Cl | inactive
O=C1OC(CCN2CCCCC2)OC1(c1ccccc1)c1ccccc1 (stereo not given) | inactive

SMILES | Potency
CC(C)CP(=S)(S)CC(C)C | inactive
CCC(Cl)[N+](=O)[O-] (stereo not given) | inactive
CC(N)=S | inactive
Clc1ccccc1N1CCNCC1 | inactive
CC1(C)COP(Oc2ccccc2)OC1 | inactive
CC(C)CC(N(C)C)C1(c2ccc(Cl)cc2)CCC1 (stereo not given) | inactive
CCOC(=O)N(C)C(=O)CSP(=S)(OCC)OCC | inactive
CC(COc1ccc(Oc2ccccc2)cc1)Oc1ccccn1 (stereo not given) | inactive
CC(C)COP(=O)(OCC(C)C)OCC(C)C | inactive
CN1C[C@@H](NS(=O)(=O)N(C)C)C[C@@H]2c3cccc4c3c(cn4C)C[C@H]21 | inactive
O=C(Cc1ccccc1)OCc1ccccc1 | inactive
O=[N+]([O-])c1ccc(CBr)cc1 | inactive
NC1=NC(=O)C(c2ccccc2)O1 (stereo not given) | inactive
CC(C(=O)c1ccccc1)N(C)C (stereo not given) | inactive
Cc1cc(C)nc(Nc2ccccc2)n1 | inactive
CC1(C)CON(Cc2ccccc2Cl)C1=O | inactive
C#C[C@]1(O)C=C[C@H]2[C@@H]3CCC4=CC(=O)CC[C@@H]4[C@H]3CC[C@@]21CC | inactive
CC1=NNC(=O)N(/N=C/c2cccnc2)C1 | inactive
O=C1CN=C(c2ccccc2)c2cc([N+](=O)[O-])ccc2N1 | inactive
COc1cc(OC)nc(Sc2cccc(Cl)c2C(=O)O)n1 | inactive
